Laboratory results: PubChem BioAssay (Tox21)
Results filed as inconclusive are left out. Active and inactive are the calls of the source. Unless noted, calls follow the shape of the full dose curve.

Assays:
[1] = Nuclear factor erythroid 2-related factor 2/antioxidant responsive element (Nrf2/ARE) small molecule agonists: qHTS cell viability counter screen in human keratinocytes (AID 1919968; active = well fitted curve in the direction sought with a large enough effect in the repeat runs; an effect the other way counts as inactive or inconclusive; also: nearly all actives have a fitted effect of over 55% in size)
In short: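 Seed 1,500 KeratinoSens cells per well, then incubate 5 h at 37 C/5% CO2. Add compounds in DMSO and incubate 23 h. Add CellTiter-Fluor, wait 1 h and read fluorescence.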

[2] = Nuclear factor erythroid 2-related factor 2/antioxidant responsive element (Nrf2/ARE) small molecule agonists: luciferase reporter gene qHTS assay in human keratinocytes (AID 1919969); also: nearly all actives have a fitted effect of over 35% in size; also: potency is read from the fitted curve at half-maximal effect
[3] = biological target: Gonadotropin-releasing hormone receptor (Homo sapiens) (UniProt P30968); assay: Human gonadotropin-releasing hormone receptor (GnRHR) small molecule agonists, calcium flux assay in GnRHR-HEK293 cells (AID 1920063); also: nearly all actives have a fitted effect of over 35% in size
Sequence of Gonadotropin-releasing hormone receptor (Homo sapiens) (P30968 whole entry, looked up): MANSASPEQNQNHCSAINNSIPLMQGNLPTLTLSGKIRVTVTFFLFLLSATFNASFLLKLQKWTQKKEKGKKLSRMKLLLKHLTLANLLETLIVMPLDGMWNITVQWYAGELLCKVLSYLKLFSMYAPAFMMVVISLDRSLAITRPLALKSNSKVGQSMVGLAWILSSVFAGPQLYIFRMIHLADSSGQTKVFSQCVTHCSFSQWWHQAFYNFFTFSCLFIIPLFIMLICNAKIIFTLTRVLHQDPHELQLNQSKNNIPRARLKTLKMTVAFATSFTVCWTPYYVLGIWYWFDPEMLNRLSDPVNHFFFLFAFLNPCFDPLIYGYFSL
In short: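 Cells: HEK293 stably expressing human GnRHR. Steps: overnight (18 h) culture, 1 h calcium dye loading at 37 C, compound addition, kinetic fluorescence read at 480/540 nm. Each compound tested at 15 concentrations in triplicate.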

[4] = biological target: KiSS-1 receptor (Homo sapiens) (UniProt Q969F8); assay: Human kisspeptin (KISS1R) small molecule agonists, calcium flux assay in KISS1R-HEK293 cells (AID 1920064; active = well fitted curve in the direction sought with a large enough effect in the repeat runs; an effect the other way counts as inactive or inconclusive)
Sequence of KiSS-1 receptor (Homo sapiens) (Q969F8 whole entry, looked up): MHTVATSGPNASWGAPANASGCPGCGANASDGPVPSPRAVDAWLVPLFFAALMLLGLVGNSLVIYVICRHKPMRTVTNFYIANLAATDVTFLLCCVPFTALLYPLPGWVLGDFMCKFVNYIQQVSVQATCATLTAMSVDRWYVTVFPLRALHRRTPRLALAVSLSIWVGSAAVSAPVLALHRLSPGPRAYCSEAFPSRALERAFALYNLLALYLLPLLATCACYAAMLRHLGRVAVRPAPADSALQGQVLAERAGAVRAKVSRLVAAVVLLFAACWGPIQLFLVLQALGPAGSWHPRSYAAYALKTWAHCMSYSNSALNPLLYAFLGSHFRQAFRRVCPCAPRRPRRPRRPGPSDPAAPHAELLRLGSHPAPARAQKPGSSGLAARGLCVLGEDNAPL
In short: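 Cells plated and incubated 18 h; dye added, 1 h at 37 C; compounds in DMSO pinned in; signal read at 480/540 nm every second for 3 min. Each compound tested at 15 concentrations in triplicate.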

[5] = p53 small molecule agonists, cell-based qHTS assay with human liver microsomes (AID 1963577);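 also: p53 response element beta-lactamase reporter cells with liver microsomes plus NADPH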
In short: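 Reporter activation was measured by LiveBLAzer fluorescence intensity in p53RE-bla cells, which had been exposed to compounds for 16 h at 37 C alongside 0.5 mg/mL human liver microsomes and 0.5 mg/mL NADPH (final concentrations).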

[6] = p53 small molecule agonists, cell-based qHTS assay with rat liver microsomes (AID 1963578)
In short: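 Compound in DMSO added to p53RE-bla cells 5 h post-plating; rat microsomes/NADPH 0.5 mg/mL final; 16 h, 37 C; LiveBLAzer 2 h RT.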

[7] = p53 small molecule agonists, cell-based qHTS assay with human liver microsomes: qHTS cell viability counter screen (AID 1963579); also: nearly all actives have a fitted effect of over 45% in size
In short: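 HLM-supplemented (0.5 mg/mL final) and NADPH-supplemented (0.5 mg/mL final) p53RE-bla cultures, 4,000 cells per well, were dosed with compounds in DMSO for 16 h at 37 C; luminescent ATP detection (CellTiter-Glo, 30 min, room temperature) quantified surviving cells.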

[8] = p53 small molecule agonists, cell-based qHTS assay with rat liver microsomes: qHTS cell viability counter screen (AID 1963580); also: nearly all actives have a fitted effect of over 45% in size
In short: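 In HCT-116 cells carrying a p53 response element-bla reporter, compounds were metabolically activated in situ by rat liver microsomes with NADPH over 16 h. Cell ATP content then served as the cytotoxicity measure.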

[9] = biological target: 5-hydroxytryptamine receptor 2A (Homo sapiens) (UniProt P28223); assay: 5-hydroxytryptamine receptor 2A (HTR2A) small molecule antagonists, cell-based qHTS assay (AID 1963586); also: nearly all actives have a fitted effect of over 45% in size; also: potency is read from the fitted curve at half-maximal effect
Sequence of 5-hydroxytryptamine receptor 2A (Homo sapiens) (P28223 whole entry, looked up): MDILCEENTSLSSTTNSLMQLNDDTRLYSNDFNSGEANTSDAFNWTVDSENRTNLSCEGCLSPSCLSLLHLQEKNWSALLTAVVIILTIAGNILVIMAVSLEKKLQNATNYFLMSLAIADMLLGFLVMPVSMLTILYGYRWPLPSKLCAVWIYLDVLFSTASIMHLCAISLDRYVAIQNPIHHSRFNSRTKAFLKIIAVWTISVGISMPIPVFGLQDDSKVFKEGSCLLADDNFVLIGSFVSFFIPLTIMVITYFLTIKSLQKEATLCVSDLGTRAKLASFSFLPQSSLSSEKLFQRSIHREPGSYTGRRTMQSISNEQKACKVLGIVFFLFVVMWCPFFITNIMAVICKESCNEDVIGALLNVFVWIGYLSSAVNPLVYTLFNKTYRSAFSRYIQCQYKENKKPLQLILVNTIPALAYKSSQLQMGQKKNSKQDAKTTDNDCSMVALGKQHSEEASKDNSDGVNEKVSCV
In short: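 Antagonist-mode intracellular calcium assay: DOI (4 nM) added after 5 min compound pre-incubation at room temperature to dye-loaded HTR2A-CHO cells. Fluorescence followed for 3 min, sampled every second.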

[10] = biological target: 5-hydroxytryptamine receptor 2A (Homo sapiens) (UniProt P28223); assay: 5-hydroxytryptamine receptor 2A (HTR2A) small molecule agonists, cell-based qHTS assay (AID 1963587); also: nearly all actives have a fitted effect of over 30% in size
In short: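 HTR2A-CHO cells, plated 18 h at 37 C/5% CO2, dye-loaded 1 h at 37 C; compounds in DMSO added by pin tool (agonist mode). Intracellular calcium flux read as kinetic fluorescence on FDSS over 2 min at 1 s intervals.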

[11] = biological target: Muscarinic acetylcholine receptor M1 (Homo sapiens) (UniProt P11229); assay: Cholinergic receptor muscarinic 1 (CHRM1) small molecule antagonists, cell-based qHTS assay (AID 1963588); also: nearly all actives have a fitted effect of over 40% in size
Sequence of Muscarinic acetylcholine receptor M1 (Homo sapiens) (P11229 whole entry, looked up): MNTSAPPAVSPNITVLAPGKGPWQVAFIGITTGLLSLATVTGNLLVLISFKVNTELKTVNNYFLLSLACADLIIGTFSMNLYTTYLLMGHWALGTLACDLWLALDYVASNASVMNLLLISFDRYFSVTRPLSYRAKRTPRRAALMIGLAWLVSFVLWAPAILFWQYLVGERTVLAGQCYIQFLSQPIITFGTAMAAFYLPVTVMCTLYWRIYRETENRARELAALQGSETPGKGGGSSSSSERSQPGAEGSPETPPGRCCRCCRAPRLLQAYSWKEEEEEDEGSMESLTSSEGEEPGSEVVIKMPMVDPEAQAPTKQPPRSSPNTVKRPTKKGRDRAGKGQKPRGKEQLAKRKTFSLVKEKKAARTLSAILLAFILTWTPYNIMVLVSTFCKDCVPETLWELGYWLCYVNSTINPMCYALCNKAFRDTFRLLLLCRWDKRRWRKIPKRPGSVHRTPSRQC
In short: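 CHRM1-CHO calcium-flux assay, antagonist mode. Cells were seeded 18 h, dye-loaded 1 h at 37 C and given compound for 5 min at RT, then acetylcholine was added at 50nM. FDSS fluorescence was read 3 min; 15 concentrations, three runs.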

[12] = cAMP Responsive Elements (CRE) small molecule agonists, cell-based qHTS assay (AID 1963590)
In short: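 Agonist mode qHTS in CRE-bla HEK 293T cells: compounds dosed from DMSO for 3 h at 37 C/5% CO2, followed by LiveBLAzer B/G FRET substrate for 2 h at room temperature.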

[13] = cAMP Responsive Elements (CRE) small molecule antagonists, cell-based qHTS assay (AID 1963591; active = well fitted inhibition curve with a large enough effect in the signal ratio in the repeat runs, not every such curve was filed as active; the % refers to the signal ratio)
In short: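 Antagonist mode: test compounds are co-incubated with the adenylyl cyclase activator NKH477 (0.25 uM final) on CRE-bla HEK293T cells for 3 h at 37 °C, followed by LiveBLAzer substrate loading.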

[14] = biological target: D(2) dopamine receptor (Homo sapiens) (UniProt P14416); assay: Dopamine D2 receptor (DRD2) small molecule antagonists, cell-based qHTS assay (AID 1963595; active = well fitted inhibition curve with a large enough effect in the signal ratio in the repeat runs, with a control signal flat; the % refers to the signal ratio)
Sequence of D(2) dopamine receptor (Homo sapiens) (P14416 whole entry, looked up): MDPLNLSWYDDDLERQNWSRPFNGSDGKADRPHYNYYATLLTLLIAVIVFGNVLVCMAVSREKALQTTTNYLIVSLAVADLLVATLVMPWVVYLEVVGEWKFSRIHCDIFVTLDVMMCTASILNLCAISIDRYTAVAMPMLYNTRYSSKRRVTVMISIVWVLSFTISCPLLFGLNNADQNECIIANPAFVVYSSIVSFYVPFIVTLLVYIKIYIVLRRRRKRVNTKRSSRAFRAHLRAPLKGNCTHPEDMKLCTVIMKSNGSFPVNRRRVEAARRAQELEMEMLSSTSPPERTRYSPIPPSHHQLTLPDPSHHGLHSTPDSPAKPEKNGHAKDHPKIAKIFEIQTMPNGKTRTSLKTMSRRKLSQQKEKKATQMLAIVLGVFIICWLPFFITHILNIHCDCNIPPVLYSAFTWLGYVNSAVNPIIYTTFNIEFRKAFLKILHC
In short: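 HEK293 cells stably expressing DRD2, preincubated with 0.1 mM Ro20-1724 and compounds 10 min, were stimulated with 200 nM NKH477 plus 12 nM quinpirole for 30 min at room temperature; cAMP measured by HTRF (665/620 nm).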

[15] = p53 small molecule agonists, cell-based qHTS assay (AID 1963582; active = well fitted activation curve with a large enough effect in the signal ratio in the repeat runs, not every such curve was filed as active; the % refers to the signal ratio)
In short: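 Quantitative HTS in p53RE-bla cells: after a 5 h settling period, compounds delivered in DMSO were left on cells for 16 h at 37 C, and reporter induction was measured as fluorescence following 2 h substrate loading.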

[16] = biological target: Muscarinic acetylcholine receptor M1 (Homo sapiens) (UniProt P11229); assay: Cholinergic receptor muscarinic 1 (CHRM1) small molecule agonists, cell-based qHTS assay (AID 1963589); also: nearly all actives have a fitted effect of over 35% in size
In short: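 Agonist-mode qHTS in CHO cells stably carrying human muscarinic M1. Intracellular calcium is tracked by fluorescence every second after compound transfer; each compound runs at 15 concentrations in three independent runs.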

[17] = biological target: Beta-2 adrenergic receptor (Homo sapiens) (UniProt P07550); assay: Adrenergic beta2 receptor (ADRB2) small molecule antagonists, cell-based qHTS assay (AID 1963592); also: nearly all actives have a fitted effect of over 50% in size; also: potency is read from the fitted curve at half-maximal effect; as to activity change, negative = inhibition: series mostly up to about 92 µM
Sequence of Beta-2 adrenergic receptor (Homo sapiens) (P07550 whole entry, looked up): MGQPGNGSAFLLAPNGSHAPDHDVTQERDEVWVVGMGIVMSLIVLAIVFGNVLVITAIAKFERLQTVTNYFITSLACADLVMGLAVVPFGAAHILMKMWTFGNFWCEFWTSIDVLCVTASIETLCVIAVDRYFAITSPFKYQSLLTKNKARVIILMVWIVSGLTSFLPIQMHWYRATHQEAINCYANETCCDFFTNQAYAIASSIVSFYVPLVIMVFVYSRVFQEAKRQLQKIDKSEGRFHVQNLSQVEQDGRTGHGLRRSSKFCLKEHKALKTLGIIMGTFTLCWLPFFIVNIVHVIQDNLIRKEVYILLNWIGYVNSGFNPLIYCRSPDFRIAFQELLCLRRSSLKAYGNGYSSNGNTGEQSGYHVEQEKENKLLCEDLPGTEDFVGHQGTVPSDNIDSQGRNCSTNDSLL
In short: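 Cells (CHO, stable ADRB2 overexpression) incubated 18-20hr at 37C; compounds added from DMSO; agonist mix (1nM isoproterenol, 100uM IBMX, 25uM Ro-20-1724) added; 0.5hr RT; d2-cAMP and anti-cAMP-cryptate added; 1hr RT; 665/615 nm read.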

[18] = biological target: Beta-2 adrenergic receptor (Homo sapiens) (UniProt P07550); assay: Adrenergic beta2 receptor (ADRB2) small molecule agonists, cell-based qHTS assay (AID 1963593);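 also: CHO cells stably overexpressing human ADRB2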
In short: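 CHO cells stably over-expressing ADRB2 were plated overnight at 37C, then dosed with compounds plus a stimulation mix containing 100uM IBMX and 25uM Ro-20-1724 for 0.5hr at room temperature. cAMP was measured by HTRF competition, 1hr.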

[19] = biological target: D(2) dopamine receptor (Homo sapiens) (UniProt P14416); assay: Dopamine D2 receptor (DRD2) small molecule agonists, cell-based qHTS assay (AID 1963594); also: nearly all actives have a fitted effect of over 35% in size
In short: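 HEK293 cells stably expressing DRD2 were cultured 24 h at 37 C, then given Ro20-1724 (0.1 mM final) and compounds for 10 min at room temperature. NKH477 (200nM) was then added for 30 min. cAMP was read by HTRF.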

[20] = p53 small molecule agonists, cell-based qHTS assay: qHTS cell viability counter screen (AID 1963581); also: nearly all actives have a fitted effect of over 45% in size
In short: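 Cells: HCT-116 with p53 response element-driven beta-lactamase. Treatment: 16 h, 37 C, compounds in DMSO. Read: CellTiter-Glo luminescence after 30 min RT.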
% is scaled to controls: 0 for no effect and ±100 for the full control effect.

COc1ccc(Nc2ccc(OC)cc2)cc1
active: Potency [2] 27.8 µM
inactive: Potency [1] | Potency [3] | outcome [4] | Potency [5] | Potency [6] | Potency [7] | Potency [8] | Potency [9] | Potency [10] | Potency [11] | Potency [12] | Potency [13] | Potency [14]

COc1cc(O)cc(O)c1
inactive: Potency [1] | Potency [2] | Potency [3] | outcome [4] | Potency [5] | Potency [6] | Potency [8] | Potency [15] | Potency [9] | Potency [10] | Potency [11] | Potency [16] | Potency [12] | Potency [13] | Potency [17] | Potency [18] | Potency [19]

CN1CCN(C2=Nc3cc(F)ccc3Cc3ccccc32)CC1
inactive: Potency [1] | Potency [2] | Potency [3] | outcome [4] | Potency [5] | Potency [6] | Potency [7] | Potency [8] | Potency [15] | Potency [10] | Potency [16] | Potency [12] | Potency [13] | Potency [14]
active: Potency [9] 23.1 nM | Potency [17] 29.8 µM

Cc1ccc2c(c1)C(=O)c1ccccc1C2=O
inactive: Potency [1] | Potency [3] | outcome [4] | Potency [5] | Potency [7] | Potency [8] | Potency [20] | Potency [15] | Potency [9] | Potency [11] | Potency [16] | Potency [17] | Potency [18] | Potency [19]
active: Potency [2] 2.72 µM

CCCCCCCCOS(=O)(=O)O
inactive: Potency [1] | Potency [2] | Potency [3] | outcome [4] | Potency [5] | Potency [6] | Potency [8] | Potency [15] | Potency [10] | Potency [11] | Potency [16] | Potency [12] | Potency [13] | Potency [17] | Potency [19]

CCCCC1=NC2(CCCC2)C(=O)N1Cc1ccc(-c2ccccc2-c2nn[nH]n2)cc1
inactive: Potency [1] | Potency [2] | Potency [3] | outcome [4] | Potency [5] | Potency [7] | Potency [8] | Potency [17] | Potency [19] | Potency [14]

O=[N+]([O-])c1cccc(I)c1
inactive: Potency [1] | Potency [2] | Potency [3] | outcome [4] | Potency [5] | Potency [7] | Potency [8] | Potency [20] | Potency [15] | Potency [9] | Potency [10] | Potency [11] | Potency [12] | Potency [13] | Potency [17] | Potency [19] | Potency [14]

C[N+]1(C)CCCC(OC(=O)C(O)(c2ccccc2)c2ccccc2)C1 (centres undefined)
inactive: Potency [1] | Potency [2] | Potency [3] | outcome [4] | Potency [5] | Potency [7] | Potency [8] | Potency [20] | Potency [15] | Potency [10] | Potency [16] | Potency [12] | Potency [13] | Potency [17] | Potency [18] | Potency [19] | Potency [14]

CC(C)C(=O)OC/C=C/c1ccccc1
inactive: Potency [1] | Potency [2] | Potency [3] | outcome [4] | Potency [5] | Potency [6] | Potency [7] | Potency [8] | Potency [15] | Potency [10] | Potency [11] | Potency [16] | Potency [12] | Potency [13] | Potency [17] | Potency [14]

C[C@@H]1CN(c2c(F)c(N)c3c(=O)c(C(=O)O)cn(C4CC4)c3c2F)C[C@H](C)N1
inactive: activity change, negative = cytotoxicity [1] 1.83% [at 19 µM] | activity, positive = activation [2] -7.44% [at 19 µM] | activity change [3] 0.726% [at 11.8 µM, stronger effect = higher value] | activation [4] -1.07% [at 15.8 µM] | activation [5] -0.339% [at 13.5 µM] | activation [6] 0.693% [at 13.6 µM] | activity change, negative = cytotoxicity [20] 5.52% [at 13.5 µM] | activation [15] -0.164% [at 13.5 µM] | activity change, negative = inhibition [13] -4.06% [at 18.9 µM] | activity change, negative = inhibition [17] 8.12% [at 19 µM] | Potency [18] | activation [19] -2.73% [at 19 µM]

O=C(O)Cc1ccccc1Oc1ccc(Cl)cc1Cl
inactive: Potency [1] | Potency [2] | Potency [3] | outcome [4] | Potency [5] | Potency [6] | Potency [8] | Potency [20] | Potency [11] | Potency [16] | Potency [13] | Potency [17] | Potency [18] | Potency [19] | Potency [14]

CCN(CC)CCOC(=O)C1(c2ccccc2)CCCC1
inactive: Potency [1] | Potency [2] | Potency [3] | outcome [4] | Potency [5] | Potency [6] | Potency [20] | Potency [15] | Potency [10] | Potency [16] | Potency [12] | Potency [13] | Potency [17] | Potency [18] | Potency [19] | Potency [14]

CCOc1cc(OCC)c(C(=O)CCC(=O)O)cc1OCC
inactive: Potency [1] | Potency [2] | Potency [3] | outcome [4] | Potency [5] | Potency [6] | Potency [7] | Potency [20] | Potency [15] | Potency [9] | Potency [10] | Potency [16] | Potency [17] | Potency [18] | Potency [19] | Potency [14]

O=NN(CCCl)C(=O)NCCCl
inactive: Potency [1] | Potency [2] | Potency [3] | outcome [4] | Potency [5] | Potency [7] | Potency [8] | Potency [20] | Potency [15] | Potency [12] | Potency [13] | Potency [17] | Potency [18] | Potency [19] | Potency [14]

CCCCNS(=O)(=O)c1ccc(C)cc1
inactive: Potency [1] | Potency [2] | Potency [3] | outcome [4] | Potency [5] | Potency [6] | Potency [7] | Potency [20] | Potency [15] | Potency [9] | Potency [10] | Potency [11] | Potency [16] | Potency [12] | Potency [17] | Potency [18] | Potency [19] | Potency [14]
